In all, about 5,500 compounds went through this assay and about 2,000 (36%) were called active. Inconclusive results (about 18%) are left out. Rule as the data show it: active = normalized growth mostly below about 0.91 (no sharp cut-off); inconclusive = no clear call, values can overlap the other calls; inactive = mostly above about 0.92. Some of the results follow.
Assay: chemical genetic growth profiling, strain panel (AID 1159580);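 also: tested at 20 µM; growth read once vehicle control cultures reached saturation at 30 °C; 1 = growth at the plate median or of vehicle wells; lower values mean less growth of the strain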
Details: S. cerevisiae deletion strains, growth OD
[1] = locus YAR019C, strain CDC15, hits give low values
[2] = locus YBL105C, strain PKC1, hits give low values
[3] = locus YBR135W, strain CKS1, hits give low values
[4] = locus YBR136W, strain MEC1, hits give low values
[5] = locus YBR160W, strain CDC28, hits give low values
[6] = locus YDL017W, strain CDC7, hits give low values
[7] = locus YDL028C, strain MPS1, hits give low values
[8] = locus YDL101C, strain DUN1, hits give low values
[9] = locus YDL108W, strain KIN28, hits give low values
[10] = locus YDL132W, strain cdc53, hits give low values
[11] = locus YDL214C, strain PRR2, hits give low values
[12] = locus YDR052C, strain DBF4, hits give low values
[13] = locus YDR054C, strain cdc34, hits give low values
[14] = locus YDR226W, strain ADK1, hits give low values
[15] = locus YDR477W, strain SNF1, hits give low values
[16] = locus YER123W, strain YCK3, hits give low values
[17] = locus YER133W, strain GLC7, hits give low values
[18] = locus YFL009W, strain cdc4, hits give low values
[19] = locus YFL029C, strain CAK1, hits give low values
[20] = locus YFR003C, strain YPI1, hits give low values
[21] = locus YFR019W, strain FAB1, hits give low values
[22] = locus YFR028C, strain CDC14, hits give low values
[23] = locus YGR040W, strain KSS1, hits give low values
[24] = locus YGR052W, strain FMP48, hits give low values
[25] = locus YGR092W, strain DBF2, hits give low values
[26] = locus YHR030C, strain SLT2, hits give low values
[27] = locus YHR079C, strain IRE1, hits give low values
[28] = locus YHR082C, strain KSP1, hits give low values
[29] = locus YHR205W, strain SCH9, hits give low values
[30] = locus YIL147C, strain SLN1, hits give low values
[31] = locus YJL095W, strain BCK1, hits give low values
[32] = locus YJL128C, strain PBS2, hits give low values
[33] = locus YJL157C, strain FAR1, hits give low values
[34] = locus YJR016C, strain ILV3, hits give low values
[35] = locus YJR066W, strain TOR1 (second series), hits give low values
[36] = locus YJR066W, strain TOR1, hits give low values
[37] = locus YKL048C, strain ELM1, hits give low values
[38] = locus YKL067W, strain YNK1, hits give low values
[39] = locus YKL101W, strain HSL1, hits give low values
[40] = locus YKL193C, strain SDS22, hits give low values
[41] = locus YKL203C, strain TOR2, hits give low values
[42] = locus YLR113W, strain HOG1, hits give low values
[43] = locus YLR133W, strain CKI1, hits give low values
[44] = locus YLR403W, strain SFP1, hits give low values
[45] = locus YML070W, strain DAK1, hits give low values
[46] = locus YMR001C, strain CDC5, hits give low values
[47] = locus YMR205C, strain PFK2 (second series), hits give low values
[48] = locus YMR277W, strain FCP1, hits give low values
[49] = locus YNL006W, strain LST8, hits give low values
[50] = locus YNL020C, strain ARK1, hits give low values
[51] = locus YNL161W, strain CBK1, hits give low values
[52] = locus YNL183C, strain NPR1, hits give low values
[53] = locus YNL207W, strain RIO2, hits give low values
[54] = locus YNL222W, strain SSU72, hits give low values
[55] = locus YNL307C, strain MCK1 (second series), hits give low values
[56] = locus YOL078W, strain AVO1, hits give low values
[57] = locus YOL136C, strain PFK27, hits give low values
[58] = locus YOR061W, strain CKA2, hits give low values
[59] = locus YOR119C, strain RIO1, hits give low values
[60] = locus YOR231W, strain MKK1, hits give low values
[61] = locus YOR329C, strain SCD5, hits give low values
[62] = locus YPL031C, strain PHO85, hits give low values
[63] = locus YPL153C, strain RAD53, hits give low values
[64] = locus YPL204W, strain HRR25, hits give low values
[65] = locus YPL209C, strain IPL1, hits give low values
[66] = locus YPL256C, strain CLN2, hits give low values
[67] = locus YPR025C, strain CCL1, hits give low values
[68] = locus YPR106W, strain ISR1, hits give low values
[69] = locus YPR111W, strain DBF20, hits give low values
[70] = strain NNK1, hits give low values
[71] = strain TSCII, hits give low values

Measured: normalized growth

O=C(NNc1c(Cl)cccc1Cl)c1ccc([N+](=O)[O-])o1
active: [26] 0.698 | [42] 0.777 | [66] 0.811
inactive: [1] 0.956 | [2] 0.967 | [3] 0.957 | [4] 0.964 | [5] 0.945 | [6] 0.972 | [7] 0.941 | [8] 0.964 | [9] 0.949 | [10] 0.936 | [11] 0.895 | [12] 0.981 | [13] 0.959 | [14] 0.96 | [15] 0.873 | [16] 0.87 | [17] 0.916 | [18] 0.918 | [19] 0.948 | [20] 0.965 | [21] 0.89 | [22] 0.925 | [23] 0.883 | [24] 0.938 | [25] 0.874 | [27] 0.885 | [28] 0.916 | [29] 0.897 | [30] 0.96 | [31] 0.833 | [32] 0.899 | [33] 0.907 | [34] 0.956 | [35] 0.851 | [36] 0.848 | [37] 0.909 | [38] 0.886 | [39] 0.884 | [40] 0.956 | [41] 0.974 | [43] 0.906 | [44] 0.897 | [45] 0.884 | [46] 0.957 | [47] 0.937 | [48] 0.932 | [49] 0.973 | [50] 0.919 | [51] 0.966 | [52] 0.935 | [53] 0.953 | [54] 0.94 | [55] 0.887 | [56] 0.945 | [57] 0.886 | [58] 0.914 | [59] 0.917 | [60] 0.837 | [61] 0.967 | [62] 0.88 | [63] 0.875 | [64] 0.866 | [65] 0.964 | [67] 0.962 | [68] 0.96 | [69] 0.94 | [70] 0.965 | [71] 0.947

O=C(SCc1c(Cl)cccc1Cl)c1ccc([N+](=O)[O-])o1
inactive: [1] 0.954 | [2] 0.96 | [3] 0.968 | [4] 0.969 | [5] 0.964 | [6] 0.967 | [7] 0.969 | [8] 0.978 | [9] 0.961 | [10] 0.967 | [12] 0.967 | [13] 0.95 | [14] 0.959 | [18] 0.955 | [19] 0.951 | [20] 0.962 | [22] 0.962 | [30] 0.972 | [31] 0.624 | [32] 0.868 | [34] 0.965 | [40] 0.954 | [46] 0.942 | [48] 0.968 | [49] 0.976 | [51] 0.965 | [53] 0.947 | [54] 0.971 | [56] 0.963 | [61] 0.964 | [65] 0.976 | [67] 0.959 | [68] 0.985 | [69] 0.978 | [70] 0.959 | [71] 0.939
active: [11] 0.456 | [15] 0.295 | [16] 0.422 | [17] 0.553 | [21] 0.612 | [23] 0.324 | [24] 0.502 | [25] 0.221 | [26] 0.179 | [27] 0.334 | [28] 0.332 | [29] 0.0602 | [33] 0.477 | [35] 0.351 | [36] 0.425 | [37] 0.65 | [38] 0.652 | [39] 0.571 | [41] 0.438 | [42] 0.4 | [43] 0.499 | [44] 0.201 | [45] 0.547 | [47] 0.677 | [50] 0.48 | [52] 0.438 | [55] 0.247 | [57] 0.406 | [58] 0.633 | [59] 0.445 | [60] 0.578 | [62] 0.396 | [63] 0.614 | [64] 0.371 | [66] 0.232

O=C(OCc1ccc(Oc2ccc(Cl)cc2Cl)c([N+](=O)[O-])c1)c1ccc([N+](=O)[O-])o1
inactive: [1] 0.98 | [2] 0.975 | [3] 0.981 | [4] 0.961 | [5] 0.97 | [6] 0.979 | [7] 0.958 | [8] 0.98 | [9] 0.969 | [10] 0.974 | [11] 1.01 | [12] 0.99 | [13] 0.968 | [14] 0.97 | [15] 0.971 | [16] 0.987 | [17] 0.995 | [18] 0.956 | [19] 0.978 | [20] 0.985 | [21] 0.99 | [22] 0.969 | [23] 0.977 | [24] 1.07 | [25] 0.957 | [26] 0.916 | [27] 0.997 | [28] 1.04 | [29] 0.93 | [30] 0.977 | [31] 0.993 | [32] 0.896 | [33] 0.987 | [34] 0.982 | [35] 0.971 | [36] 0.972 | [37] 0.991 | [38] 1 | [39] 0.983 | [40] 0.986 | [41] 1.07 | [42] 0.999 | [43] 0.985 | [44] 0.962 | [45] 1 | [46] 0.97 | [47] 1.01 | [48] 0.966 | [49] 0.986 | [50] 0.996 | [51] 0.987 | [52] 1.07 | [53] 0.982 | [54] 0.976 | [55] 0.987 | [56] 0.985 | [57] 1 | [58] 0.975 | [59] 1.03 | [60] 0.957 | [61] 0.982 | [62] 0.974 | [63] 0.976 | [64] 0.983 | [65] 0.983 | [66] 0.993 | [67] 0.979 | [68] 0.972 | [69] 0.958 | [70] 0.983 | [71] 0.968

O=C(N/N=C\c1ccc([N+](=O)[O-])o1)c1ccc(O)cc1
inactive: [26] 0.924 | [27] 0.936 | [31] 0.907 | [36] 0.883 | [42] 0.872 | [52] 0.869 | [60] 0.91 | [66] 0.956

Reference: PubChem BioAssay AID1159580 (chemical genetic matrix, 2015)
